biological target: PLEKHN1; experiment: pooled miR-30 sensor sort-seq; sequence = guide strand; settings: shRNA
Note: reference of the scale not given here.

Sequence	sensor-assay potency score (higher = more potent)
TAGCAGTCGCTGACATCCTGGC	-0.66
TAGCTCCAGGTAGCAGTCGCTG	-1.67
TAGTGGAAGAGCTTGTTGGCGG	-0.587
TTCTCCTCCAGGTTGATGTGGA	-0.466
TGAAATGTGAGTCCTTCCGAGC	-1.13
TTTCTGGAGAAGGAGGCCCGGA	-1.45
TCGCTGGTTCTCCAGGTCCAGG	-2
TTGAACACACTCAGGAATGGCT	-0.516

biological target: PLK1S1; experiment: as above; settings: shRNA

Sequence	sensor-assay potency score (higher = more potent)
TATTCCACTATTGTCATTCAGA	-0.697
TATTTCAGCTTAACTCTGCATG	-0.461
TTTGAGCATAGCATCTTCTTAA	-0.677
TTGGTTTCGAGTATGAGCCTTC	0.232
TAGATGAAAAACTAGCTTCCGA	-0.0275
TTCAGATTCACATATTTCCTTC	-0.129
TAGTTTTACATATTTCAGCTTA	-0.42
TTGAGTCTCATATTCGAGCTTC	0.47
TTTGTCTCGAATGCACCGCTGC	-0.55
TATTCTGAAACTGGTATCGGAG	-0.809
TTGTACTACACAGCTGTCTGTC	-0.193

biological target: PLN; experiment: as above; settings: shRNA

Sequence	sensor-assay potency score (higher = more potent)
TTGACGTGCTTGTTGAGGCATT	-0.832
TAGCTTTTGACGTGCTTGTTGA	-0.611
TATAGCTGAGCGAGTGAGGTAT	-0.0267
TTTAGTCTTAATCTTGACCTTT	-0.026
TTAGTCTTAATCTTGACCTTTT	-0.719
TTTGACGTGCTTGTTGAGGCAT	0.851
TAAGATGAGACAGAAATTGATA	-0.754
TTAATCTTGACCTTTTCACAAA	-1.35
TTTCACAAAGAAACTCTTCTAC	0.725
TCTGTAGCTTTTGACGTGCTTG	-0.521
TTGAGGCTCTTCTTATAGCTGA	-0.603
TTGTTTTCCTGTCTGCATGGGA	0.161

biological target: PLS1; experiment: as above; settings: shRNA

Sequence	sensor-assay potency score (higher = more potent)
TTGTAGTTCTTCAAGCTCCTCC	0.438
TATCTTTGCTTTTTAATTCTTG	-0.576
TTAGTGACACAAACTCTTCAAA	-0.919
TTAAGAGTCTGATTGACCCATT	-0.779
TAAATTTTCAGAAATAGTGAAT	-0.578
TTCCTTGCTCTCTCCTTCCAGT	-0.4
ATTCCTTTCATTTAGGTCCTGC	0.408
TGTGCTTATAGATTTATCCTTG	0.0263
TTAACAATGCAATCAGAGCTTC	-0.361

Source: the OligoGym collection
